Hits are enriched below; roughly 14% of the tested compounds scored in any of these assays.
USP17 block: inhibitors of human USP17 deubiquitinase; Ubiquitin carboxyl-terminal hydrolase 17-like protein 5 (Homo sapiens), A8MUK1; purified USP17, Ub-rhodamine cleavage fluorescence, 3 h; inhibition, % at 50 µM; actives 6.5% (n = 47,000); AID 1645855, 2021
USP10 inh: inhibitors of human USP10 deubiquitinase. Ubiquitin carboxyl-terminal hydrolase 10 (Homo sapiens), Q14694. purified USP10, Ub-rhodamine fluorescence, 60 min. inhibition, % at 20 µM. actives 1.1% (n = 47,000). AID 1645856, 2021
USP28 inh: inhibitors of human USP28 deubiquitinase; Ubiquitin carboxyl-terminal hydrolase 28 (Homo sapiens), Q96RU2; purified USP28, Ub-rhodamine cleavage fluorescence, 30 min; inhibition, % at 25 µM; actives 3% (n = 47,000)
Target sequence (Q96RU2 whole entry, looked up): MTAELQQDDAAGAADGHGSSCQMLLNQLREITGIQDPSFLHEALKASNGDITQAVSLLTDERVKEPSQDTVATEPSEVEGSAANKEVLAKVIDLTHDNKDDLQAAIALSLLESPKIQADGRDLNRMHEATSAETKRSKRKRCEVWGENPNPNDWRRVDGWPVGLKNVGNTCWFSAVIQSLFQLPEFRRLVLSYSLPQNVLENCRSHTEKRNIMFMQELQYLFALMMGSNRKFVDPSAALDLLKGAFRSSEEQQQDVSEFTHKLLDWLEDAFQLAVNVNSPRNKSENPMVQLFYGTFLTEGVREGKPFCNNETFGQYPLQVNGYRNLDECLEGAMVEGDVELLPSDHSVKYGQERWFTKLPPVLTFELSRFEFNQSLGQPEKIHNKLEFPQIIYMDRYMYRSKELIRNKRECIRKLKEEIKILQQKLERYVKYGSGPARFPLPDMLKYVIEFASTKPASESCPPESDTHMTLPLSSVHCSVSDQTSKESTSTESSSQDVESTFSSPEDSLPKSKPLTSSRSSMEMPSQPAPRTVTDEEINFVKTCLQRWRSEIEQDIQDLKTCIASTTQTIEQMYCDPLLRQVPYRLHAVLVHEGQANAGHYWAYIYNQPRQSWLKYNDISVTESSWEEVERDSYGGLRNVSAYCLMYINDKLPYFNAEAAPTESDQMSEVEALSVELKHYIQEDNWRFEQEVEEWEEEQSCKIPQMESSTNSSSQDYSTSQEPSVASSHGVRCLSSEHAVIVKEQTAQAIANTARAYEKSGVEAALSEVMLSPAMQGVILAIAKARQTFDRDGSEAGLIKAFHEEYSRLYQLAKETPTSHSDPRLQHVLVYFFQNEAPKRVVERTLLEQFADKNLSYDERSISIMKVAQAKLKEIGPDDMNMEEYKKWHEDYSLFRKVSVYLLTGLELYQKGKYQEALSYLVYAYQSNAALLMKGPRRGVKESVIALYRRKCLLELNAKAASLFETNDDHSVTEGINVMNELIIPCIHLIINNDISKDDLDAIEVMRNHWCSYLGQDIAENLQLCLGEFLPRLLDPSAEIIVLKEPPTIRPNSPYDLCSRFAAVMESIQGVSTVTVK
USP8 block: inhibitors of human USP8 deubiquitinase. purified USP8, Ub-rhodamine cleavage fluorescence, 30 min. inhibition, % at 20 µM. actives 4.2% (n = 47,000). AID 1645853, 2021
USP30 block: inhibitors of human USP30 deubiquitinase; Ubiquitin carboxyl-terminal hydrolase 30 (Homo sapiens), Q70CQ3; purified USP30, Ub-rhodamine cleavage fluorescence; inhibition, % at 25 µM; actives 5.3% (n = 47,000)
Numbers stand for hits. No stated cut-off is given here; in the data, active means inhibition above about 30%; inactive means the rest.

Screening CCCCOc1cccc(C(=O)Nc2ccc(OCC)c3ncccc23)c1 returned USP17 block 47.1, USP10 inh inactive, USP28 inh inactive, USP8 block 83.3 and USP30 block inactive.
COc1ccccc1N1CCN(C(=O)c2ccc3c(=O)n(CCc4ccccc4)c(=O)[nH]c3c2)CC1 was read as USP17 block inactive, USP10 inh 40.2, USP28 inh inactive, USP8 block inactive and USP30 block 35.4.
For Cc1ccc(C2=Nc3ccccc3N(CC(=O)Nc3cccc(C)c3C)C(=O)C2)cc1C the results were USP17 block 36.1, USP10 inh inactive, USP28 inh 31.6, USP8 block 43.1 and USP30 block 33.9.
Screening COc1ccc(NC(=O)CS(=O)(=O)c2[nH]c(-c3ccc(F)cc3)nc2-c2ccccc2)cc1Cl returned USP17 block inactive, USP10 inh inactive, USP28 inh inactive, USP8 block inactive and USP30 block inactive.
`Cc1ccc(-c2nc3nc(C)cc(N4CCC(C)CC4)n3n2)cc1` gave USP17 block 55.7, USP10 inh inactive and USP8 block inactive.
`O=C(Cc1ccc(-n2c(=O)c3ccccc3n(Cc3cccc(F)c3)c2=O)cc1)NC1CCCC1` gave USP17 block inactive, USP10 inh inactive, USP28 inh inactive, USP8 block inactive and USP30 block inactive.
`O=C(NCCc1cccnc1)c1nc2c(s1)CCCN2C(=O)C1CC1` gave USP17 block inactive, USP10 inh inactive, USP28 inh inactive, USP8 block inactive and USP30 block inactive.
`O=C1C[C@@H]2[C@H](CCN2C(=O)OCc2ccccc2)N1` gave USP17 block inactive, USP10 inh inactive, USP28 inh inactive, USP8 block inactive and USP30 block inactive.
`O=C(NCc1ccc(F)cc1F)c1c(O)c2cnn(-c3ccc(F)cc3)c2[nH]c1=O` gave USP17 block inactive, USP10 inh inactive, USP28 inh inactive, USP8 block inactive and USP30 block inactive.
COc1ccc(C2[C@@H]3CCCC[C@]3(O)CCN2Cc2ccccc2F)cc1 (some centres not stated) was read as USP17 block inactive, USP10 inh inactive, USP28 inh inactive, USP8 block inactive and USP30 block inactive.
O=S(=O)(c1cccnc1)N1CCN(c2ccccc2F)CC1 was read as USP17 block inactive, USP10 inh inactive, USP28 inh inactive, USP8 block inactive and USP30 block inactive.
`O=c1c2c(ccn1Cc1ccccc1F)ccn2Cc1cccnc1` gave USP17 block inactive, USP10 inh inactive and USP8 block inactive.
O=C(NCc1ccc(F)cc1)C1CCN(S(=O)(=O)c2ccccc2)CC1 was read as USP17 block inactive, USP10 inh inactive, USP28 inh inactive, USP8 block inactive and USP30 block inactive.
Screening N#Cc1cccc(NC(=O)Cn2cccc2-c2nc(-c3ccccc3)no2)c1 returned USP17 block 31.0, USP10 inh inactive, USP28 inh inactive, USP8 block 31.0 and USP30 block inactive.
Screening O=c1c(-c2nc(-c3ccncc3)no2)cccn1Cc1c(F)cccc1Cl returned USP17 block inactive, USP10 inh inactive, USP28 inh inactive, USP8 block 51 and USP30 block inactive.
`O=C(O)c1c(CNCCc2c[nH]c3ccccc23)c2ccccc2n1Cc1ccc(F)cc1` gave USP17 block inactive, USP10 inh inactive, USP28 inh inactive, USP8 block inactive and USP30 block inactive.
Screening COc1cc(CC(NC(C)=O)C(=O)NC2CCN(C(=O)c3cnccn3)CC2)cc(OC)c1 (configuration not stated) returned USP17 block inactive, USP10 inh inactive, USP28 inh inactive, USP8 block inactive and USP30 block inactive.
For CCOC(=O)c1c2ccc(OCc3ccc([N+](=O)[O-])cc3)cc2n2ccccc12 the results were USP17 block inactive, USP10 inh inactive, USP28 inh inactive, USP8 block 74 and USP30 block inactive.
For O=c1[nH]c(C2CCN(S(=O)(=O)c3ccc(S(=O)(=O)NC4CC4)cc3)CC2)nc2c1nnn2Cc1c(Cl)cccc1Cl the results were USP17 block inactive, USP10 inh 31, USP28 inh inactive, USP8 block 32 and USP30 block inactive.
COc1ccc2cc3c(nc2c1)OC(=O)N(Cc1ccccc1)C3 was read as USP17 block inactive, USP10 inh inactive, USP28 inh inactive, USP8 block 32 and USP30 block 39.
`O=C(COc1ccccc1F)N1CCC(Cc2ccccc2)CC1` gave USP17 block inactive, USP10 inh inactive, USP28 inh inactive, USP8 block inactive and USP30 block inactive.
`Cc1cccc(NC(=O)c2cc(-c3ccc(C)c(C)c3O)n[nH]2)c1` gave USP17 block 87.5, USP10 inh inactive, USP28 inh inactive, USP8 block 80.8 and USP30 block 76.0.
c1ccc(CN(Cc2ccccc2)c2ncnc3c2cnn3-c2ccccc2)cc1 was read as USP17 block inactive, USP10 inh inactive, USP28 inh inactive, USP8 block inactive and USP30 block inactive.
For O=C(Cc1nnc2c(-c3nc(C4CC4)no3)cccn12)N1CCCCCC1 the results were USP17 block inactive, USP10 inh inactive, USP28 inh inactive, USP8 block 43 and USP30 block inactive.
Screening COc1ccccc1N1CCN(c2nc(C)c(Cc3ccccc3)c(=O)[nH]2)CC1 returned USP17 block inactive, USP10 inh inactive, USP28 inh inactive, USP8 block inactive and USP30 block inactive.
Screening CCc1ccc(NC(=O)CN2CCN(c3nc4ccccc4s3)CC2)cc1 returned USP17 block inactive, USP10 inh inactive, USP28 inh inactive, USP8 block inactive and USP30 block inactive.
For CC(=O)O[C@H]1CC[C@]2(C)[C@H]3C(=O)C=C4[C@@H]5C[C@@](C)(C(=O)O)CC[C@]5(C)CC[C@@]4(C)[C@]3(C)CC[C@H]2C1(C)C the results were USP17 block inactive, USP10 inh inactive, USP28 inh inactive, USP8 block inactive and USP30 block inactive.
For NCCc1csc2nc(-c3ccccc3)nn12 the results were USP17 block inactive, USP10 inh inactive, USP28 inh inactive, USP8 block inactive and USP30 block inactive.
`CCN1CCN(c2ccc(-c3nc(-c4cccc(C)c4)no3)cn2)CC1` gave USP17 block inactive, USP10 inh inactive, USP28 inh inactive, USP8 block inactive and USP30 block inactive.
N#Cc1cccc(CN2Cc3ccnn3CC(C(=O)N3CCCC3)C2)c1 (configuration not stated) was read as USP17 block inactive, USP10 inh inactive, USP28 inh inactive, USP8 block inactive and USP30 block inactive.
